# The list is not random: actives were taken first. Their share in the collection is about 0.3%.
# mcGAS inh = blocks mouse cGAS activity; recombinant cGAS, Kinase-Glo ATP depletion luminescence; 160,000 compounds, 0.15% hits; AID 1259399; Q8C6L5; inhibition, % at 12.5 µM;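 also: 0% = negative control wells and 100% = reference inhibitor with no enzyme activity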
# hcGAS inh = blocks human cGAS activity | Q8N884 | recombinant h-cGAS, ATP depletion, Kinase-Glo luminescence | 290,000 compounds, 0.081% hits | AID 1259398 | inhibition, % at 12.5 µM;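 also: 0% = vehicle reaction and 100% = reaction without DNA for no activity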
# NPYLR7 agonist = mosquito NPYLR7 agonism; activation, % at 10 µM; 270,000 compounds, 0.15% hits; HEK293T NPYLR7/Galpha15, GCaMP6s calcium fluorescence; in the data active = activation above about 40%;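 also: 0% = vehicle and 100% = reference agonist at the receptor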
# * = called active by the depositor; · = no result shown. Rule as the data show it, unless noted: active = inhibition above about 40%; inactive = the rest.
SMILES,mcGAS inh,hcGAS inh,NPYLR7 agonist
COc1ccc(Br)cc1/C=C1/SC(=S)N(CC(=O)O)C1=O,·,-1,-1
Cc1nc(-c2cccs2)sc1-c1ccc(SCC(=O)N2CCCCC2)nn1,-8,-3,1
CCN1CC(=Cc2cc(C)n(C3CC3)c2C)C(=O)C(=Cc2cc(C)n(C3CC3)c2C)C1,·,-12,48*
CN1C(=O)C(=Cc2ccc(O)cc2)SC1=S,·,4,18
Nc1nc(-c2ccncc2)cs1,·,4,8
Cc1nnc(C2CCCN(C(=O)NC3CCCCC3)C2)s1 (configuration not stated),-7,-5,-5
Cc1sc(=NC(=O)c2cccc(C(F)(F)F)c2)n(C(C)C(=O)NC2CC2)c1C (configuration not stated),·,184*,7
CCN(CC)C(=O)CN(Cc1ccc(Cl)c(Cl)c1)S(=O)(=O)c1ccccc1,·,-7,5
CN(Cc1cc(-c2ccccc2)no1)Cc1nc(-c2ccc3c(c2)OCO3)no1,·,-9,12
CCOC(=O)c1ccc(N=c2oc3cc(O)ccc3cc2-c2nc3ccccc3[nH]2)cc1,-6,-3,120*
COc1ncc(-c2nccn2-c2ccc(-c3ccn[nH]3)cc2)cn1,-8,-6,2
O=C1C(=Cc2ccco2)Sc2ccccc21,·,-5,8
CCCn1c2c(c(=O)n(C)c1=O)C(=O)C(=Cc1ccc(N(C)C)cc1)N2,-5,-2,259*
CC(C)(C)Sc1ccc2nn(CC(=O)Nc3ccc(Cl)cc3)c(=O)n2n1,-9,-8,·
Cc1ccc2oc(-c3ccc(N)cc3)nc2c1,-5,-2,-5
N#CC(C#N)=C1C=C2C=C(N3CCCC3)CCC2CC1 (configuration not stated),-8,-10,90*
CC(C)(C)C1CCc2sc(C(=O)NN3C(=O)NC4(CCCCC4)C3=O)cc2C1 (configuration not stated),·,14,-1
